Bioassay records: PubChem, several laboratories
The list is not random: actives were taken first. Their share in the collection is about 4.1%.
RecA intein inh: blocks M. tuberculosis RecA intein splicing. AID 2221. inhibition, % (concentration not given with the values). 0.75% of 290,000 active. cell-free RecA intein splicing, fluorescence; in the data active = inhibition above about 30%
GDH-TPI counter-1: counter-screen for M. tuberculosis FBA inhibitors: GDH-TPI coupled enzymes; AID 588335; inhibition, % at 4.8 µM; 1.2% of 360,000 active; GDH-TPI coupled enzyme counterscreen, NADH absorbance; in the data active = inhibition above about 30%
Rv3671c inh: inhibitors of M. tuberculosis serine protease Rv3671c; P9WHR9; inhibition, % at 5.96 µM; 0.048% of 320,000 active; in the data active = inhibition above about 38%;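 note: extracellular domain of Rv3671c used as enzyme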
Mtb FBA inh: Mtb fructose-bisphosphate aldolase inhibition. P9WQA3. purified M. tuberculosis FBA, fluorescence read-out. inhibition, % at 1 µM. 2.3% of 360,000 active. AID 588726
Target sequence (P9WQA3 whole entry, looked up): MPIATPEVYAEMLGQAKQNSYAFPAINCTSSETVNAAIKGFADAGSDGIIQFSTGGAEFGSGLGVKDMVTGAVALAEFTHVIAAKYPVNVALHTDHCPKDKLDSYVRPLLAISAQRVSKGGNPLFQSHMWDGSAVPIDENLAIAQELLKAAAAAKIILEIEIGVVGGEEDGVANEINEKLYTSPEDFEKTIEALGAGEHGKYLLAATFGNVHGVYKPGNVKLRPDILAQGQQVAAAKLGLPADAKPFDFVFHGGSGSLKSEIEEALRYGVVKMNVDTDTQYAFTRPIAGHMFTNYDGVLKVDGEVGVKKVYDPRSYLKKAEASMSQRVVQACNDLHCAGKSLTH
UGM FP inh: Mtb UDP-galactopyranose mutase inhibition; AID 504406; 0.06% of 320,000 active; purified UGM, fluorescence polarization probe displacement; inhibition, % at 10 µM; P9WIQ1; in the data active = inhibition above about 10%, passing the limit was not always enough
Vc quorum ag: inducers of Vibrio cholerae quorum light production without autoinducers | activation, % at 18.7 µM | 0.16% of 350,000 active | V. cholerae BH1578 lux reporter, luminescence, 6 h; in the data active = activation mostly above about 9.7%, no sharp cut-off
Mtb FBA confirm: Mtb FBA inhibition, confirmed; 78% of 5,600 active; purified M. tuberculosis FBA, fluorescence read-out; shares compounds with Mtb FBA inh; inhibition, % at 1 µM
GDH-TPI counter-2: counter-screen for M. tuberculosis FBA inhibitors: GDH-TPI coupled enzyme inhibition. shares compounds with Mtb FBA inh. GDH-TPI coupled enzyme counterscreen, fluorescence. inhibition, % at 1 µM. 81% of 5,600 active; in the data active = inhibition above about 10%
Of the large screens only hits and unclear results are named; the others gave an inactive call (follow-up assays come after a bar, where shown). Cut-off read from the data, not from the text of the source, unless noted: active = inhibition above about 27%; inactive = the rest.

COc1cc(C)ccc1OCc1cc(C(=O)NC(c2ccccn2)C(F)(F)F)no1 (stereo unspecified)	none (no result: RecA intein inh, Rv3671c inh, UGM FP inh)
O=C(O)c1cc(NC(=O)c2cccc(C(=O)Nc3cc(C(=O)O)cc(C(=O)O)c3)c2)cc(C(=O)O)c1	none
Oc1ccc(-c2nc3ccccn3c2NCc2ccco2)cc1	Mtb FBA inh 52 | Mtb FBA confirm 70 | GDH-TPI counter-2 55
COc1cccc(OC)c1C(=O)NC(=O)Nc1c(C)cccc1C	none
CN(CC(=O)NC1CC1)S(=O)(=O)c1cc(Cl)ccc1Cl	none (no result: Rv3671c inh)
CCc1noc(C)c1C(=O)Nc1ccc(-c2nnc3n2CCCCC3)cc1	none (no result: RecA intein inh)
CCOC(=O)CC(=O)CSc1nc(-c2cccnc2)ccc1C#N	Mtb FBA inh 38 | Mtb FBA confirm active | GDH-TPI counter-2 active
Cc1ccnc(NS(=O)(=O)c2ccc(NC(=O)c3cccc(Cl)c3)cc2)n1	none (no result: RecA intein inh, Rv3671c inh, UGM FP inh)
CCCCN(C)C(=O)c1cc2cc3cc(OC)ccc3nc2o1	Mtb FBA inh 73.7 | Mtb FBA confirm 166.4 | GDH-TPI counter-2 126.6
COc1ccc2[nH]c(C(=O)Nc3ccc(C)c(F)c3)cc2c1	none
Cc1c(C)c2c(OCC(=O)NCC(C)C)cc3c(c2oc1=O)CCC(C)(C)O3	Mtb FBA inh 57.4 (no result: Rv3671c inh) | Mtb FBA confirm active | GDH-TPI counter-2 189.5
N=c1c(C(=O)NC2CCCCC2)cc2c(=O)n3ccccc3nc2n1CCc1ccccc1	Mtb FBA inh 46.9 | Mtb FBA confirm inactive | GDH-TPI counter-2 inactive
NC(=O)c1ccc2nc(-c3ccccc3)c(-c3ccccc3)nc2c1	none
CCCCN(C)C(=O)c1cc2cc3ccc(OC)cc3nc2o1	Mtb FBA inh 78.0 | Mtb FBA confirm inactive | GDH-TPI counter-2 inactive
CS(=O)(=O)Nc1ccc(C2=NN(C(=O)c3ccccc3)C(c3cccs3)C2)cc1 (stereo unspecified)	none
CCOC(=O)C1CCCN(S(=O)(=O)c2c(C(=O)N3CCCCC3)c(C)n(C)c2C)C1 (stereo unspecified)	none
NC(=O)c1ccsc1NC(=O)COC(=O)c1ccccc1NCc1ccco1	Mtb FBA inh 59.0 | Mtb FBA confirm 50.2 | GDH-TPI counter-2 32.1
O=S(=O)(NCCc1c[nH]c2ccccc12)c1ccc(F)cc1	none (no result: RecA intein inh, Rv3671c inh, UGM FP inh)
COc1ccc2c(c1)c(C)cc[n+]2Cc1ccccc1	Mtb FBA inh 41 (no result: Rv3671c inh) | Mtb FBA confirm 59 | GDH-TPI counter-2 57
N=c1c(C(=O)NC2CCCCC2)cc2c(=O)n3ccccc3nc2n1Cc1ccccc1	Mtb FBA inh 55.5, UGM FP inh inconclusive | Mtb FBA confirm 167.1 | GDH-TPI counter-2 133.8
O=C1OC(c2ccc3c(c2)OCO3)N(C(=O)c2ccc(Cl)c(Cl)c2)c2ccccc21 (stereo unspecified)	none
Cc1cc(C)nc(NN2C(=O)C=CC2=O)n1	none
CCOC(=O)C1(CCCc2ccccc2)CCN(C(=O)CCN2CCCCC2=O)CC1	none
O=C(NC(NC(=S)Nc1ccccc1C(=O)O)C(Cl)(Cl)Cl)c1ccco1 (stereo unspecified)	Mtb FBA inh 33 (no result: UGM FP inh) | Mtb FBA confirm inactive | GDH-TPI counter-2 inactive
Nn1c(-c2cccc([N+](=O)[O-])c2)nc2ccccc2c1=O	none
CCc1nc2c(OCc3ccc(OC(F)F)cc3)cccn2c1N(C)C(=O)c1ccco1	none (no result: RecA intein inh, Rv3671c inh, UGM FP inh)
CCCc1cc(N2CCN(C(=O)c3ccco3)CC2)n2c(nc3ccccc32)c1C#N	Mtb FBA inh 32.5 | Mtb FBA confirm 99.9 | GDH-TPI counter-2 84.2
Cc1cc(S(=O)(=O)NC(=O)[C@H]2O[C@@H](n3cnc4c(N)ncnc43)[C@H](O)[C@@H]2O)ccc1Br	none (no result: RecA intein inh, GDH-TPI counter-1, Rv3671c inh, UGM FP inh, Vc quorum ag)
Cc1cc(NCCN2CCOCC2)n2c(nc3ccccc32)c1C#N	Mtb FBA inh 57.6 | Mtb FBA confirm 104.4 | GDH-TPI counter-2 81.2
Cc1ccc(Oc2ccc(OCC(=O)NC(CC(C)C)C(=O)O)cc2)cc1 (stereo unspecified)	none
Cc1ccc(S(=O)(=O)c2cc3c(=O)n4ccccc4nc3n(C)c2=N)cc1	Mtb FBA inh 39.6 | Mtb FBA confirm 51.6 | GDH-TPI counter-2 41.8
COC(=O)CCCN1C(=O)c2cccc3cccc(c23)C1=O	Mtb FBA inh 35 | Mtb FBA confirm 129 | GDH-TPI counter-2 111
O=C(CC1Sc2ccccc2NC1=O)OCc1cc(=O)oc2cc(O)ccc12 (stereo unspecified)	Mtb FBA inh 35 | Mtb FBA confirm 91 | GDH-TPI counter-2 80
CC(C)C(=O)NCCn1ccc2ccccc21	Mtb FBA inh 30 | Mtb FBA confirm 102 | GDH-TPI counter-2 88
O=C(NNC(=O)c1cc(-c2ccco2)nc2ccccc12)c1ccccc1	Mtb FBA inh 50 | Mtb FBA confirm 68 | GDH-TPI counter-2 61
O=C(O)c1ccc(-c2ncc[nH]2)cc1	Mtb FBA inh 49 | Mtb FBA confirm inactive | GDH-TPI counter-2 inactive
CN(C)CCCNC(=O)c1cccc(-c2cnc3cccnn23)c1	Mtb FBA inh 102 (no result: RecA intein inh, Rv3671c inh, UGM FP inh) | Mtb FBA confirm active | GDH-TPI counter-2 active
CCCn1nc2cc(C(=O)NCCCCc3ccccc3)ccc2c1OCC	Mtb FBA inh 53 | Mtb FBA confirm 132 | GDH-TPI counter-2 104
CNC(=O)CSc1n[nH]c(-c2cc(Cl)ccc2OC)n1	none
COc1cc(/C=C(\C#N)c2nc3ccccc3s2)cc([N+](=O)[O-])c1O	none (no result: RecA intein inh, Rv3671c inh, UGM FP inh)
Cc1ccc(NC(=S)Nc2cccc3ccccc23)cc1F	Mtb FBA inh 47 | Mtb FBA confirm active | GDH-TPI counter-2 168
CCCCC(CC)Cn1c(N)c(C#N)c2nc3ccccc3nc21 (stereo unspecified)	Mtb FBA inh 50 | Mtb FBA confirm inactive | GDH-TPI counter-2 inactive
Nc1nonc1-n1nnc(C(=O)N/N=C/c2cccc(Cl)c2)c1CN1CCCCCC1	none
Clc1ccc(Br)c(-c2nc3ccccc3[nH]2)c1	none (no result: RecA intein inh, Rv3671c inh, UGM FP inh)
CCOc1ccc(NC(=O)CN(C)C(=O)c2cc(-c3ccco3)nc3ccccc23)cc1OCC	Mtb FBA inh 61.7 (no result: RecA intein inh, Rv3671c inh, UGM FP inh) | Mtb FBA confirm active | GDH-TPI counter-2 active
COCCn1nnnc1C(c1ccccc1OC)N1CCN(c2ccccc2)CC1 (stereo unspecified)	Mtb FBA inh 40.1 | Mtb FBA confirm 60.2 | GDH-TPI counter-2 41.5
CCCCNC(=O)CSc1nc(CCC)nc2ccccc12	none
COc1cccc(CC(=O)OC(C)C(=O)Nc2ncc(Cl)cc2Cl)c1 (stereo unspecified)	none
CCc1ccc(OCC(O)CN2CCN(c3ccc(OC)cc3)CC2)cc1 (stereo unspecified)	none
